# Test results from article PMC12864922, “TDP-43 directly inhibits mRNA accumulation in neurites through modulation of mRNA stability”.
# Whole data set: some 9,900 sequences, median “r (bound/input frequency ratio)” near 0.7, cut for the highest 2% near 6.5. The full list was thinned out, with the highest values kept by preference.
# B1: ENSMUSG00000061578.1192|Ksr2 (ssRNA)
# RNA: GGGAGUUCUACAGUCCGACGAUCGCUUCGAUAUCCGCAUGCUAUGUCUGCUUUUGUUUCUCCACCAUGCCCCCUGCCACCUCUUCUGACAGUGCUCAGAUUUAUCAGCCACCUGACCCACAGACCCAUAUGGACACACUAGAAAGCCCAUCCUAGGUCUUUCCAUGGUCUCUCACACCCCUGUCCCCGUCCCCUCCACCCCCCGGCAGCAUGCUUCACUCUAUGAAUGAGCCGCUGGGAUAUUGACAUGGAGAUGUGUUGAUGGAAAAAGCCUCCACACCCAACAUAACUCUCCAGAGAGAUACUCUUGCGGUCGCACUAGUGUGGAAUUCUCGGGUGUCAAGG
# B2: ENSMUSG00000031028.410|Tub|118:122;252:256 (ssRNA)
# RNA: GGGAGUUCUACAGUCCGACGAUCGCUUCGAUAUCCGCAUGCUAAGAUCCCUUACCCCUCAUCCCCUCUUCUUUUUGGUCCUUGGCUGGGUAGCAAAUUGGUGAGAAGAGCAGCCUAGUCUGUAAGAGUGCAGGGCAGCUGGAACCUUAGGCAGCUCCUCUCAUACCUACCGGCUCCACACCCUAACACUCUCCACCCUCUGCUCCAAACCAGUUCUUCUGCAGAGUGGUGAUGUUAGCUUCCCCAGCUCCUCUCCAAGUCUAGCUUUUUCUGUCCUUCUGGCUCCAAGGUGCUCACACACUGUCUCUUGCGGUCGCACUAGUGUGGAAUUCUCGGGUGUCAAGG
# B3: ENSMUSG00000022095.49|Fam160b2 (ssRNA)
# RNA: GGGAGUUCUACAGUCCGACGAUCGCUUCGAUAUCCGCAUGCUACCUUUUAGAGGAGCUAGAGGAUGGCCAGUGAGCGCCUAGAUGCUGCCCUGCAUGUGUUGCGUGACUAUCUCUGCUAUAUUGUGACCAGGGCCACAACAUGAGACAACUCCAGGGGCCAGGGAGAUGAACUGCUGUCUUUGAGGCUGGCUAAAAAAACAAUCCAGUCCAGAGAGAUGGGGAGGGGGGGAGCAAGAACCCUGUCUGUUACAUUAGGUAUCAUGGAAGCUGCUAAGACUCGGCAGGUUUCUCCGAGGCUUCACCUCUUGCGGUCGCACUAGUGUGGAAUUCUCGGGUGUCAAGG
# B4: ENSMUSG00000029636.83|Wasf3|141:145 (ssRNA)
# RNA: GGGAGUUCUACAGUCCGACGAUCGCUUCGAUAUCCGCAUGCUAACCAGUGGGUGAUACGUUUUCCUGUUUCUUCCCUUUGCAAAUUGAAUUCCAGGUAGAUAUGGUUGUAGAGGGGAAAGUUUAACAAAUCAGAAUGAAAUGUUUGUCUGUUUGCACACUGGGCCUGGUGGCCUCCAAGGAAAACACAACGAUCGUUUGCUUUCUCUAUCUUGGCGCUUGCAACCGAGAGCGGCCAUUUUUAUGAGGGGAGCCCUGUGGGUACUCAUGUGGAAAGUGCCCACUGACUUUGGCAGAUGGAGUUCCUCUUGCGGUCGCACUAGUGUGGAAUUCUCGGGUGUCAAGG
# B5: ENSMUSG00000004113.216|Cacna1b (ssRNA)
# RNA: GGGAGUUCUACAGUCCGACGAUCGCUUCGAUAUCCGCAUGCUAGUCUUAGGGACAUUGACAGUGUCCAUCAGCAUGUCAGAGAAGCAGCUGUAGUGCCCGUGUUUCUCCCUGAGUCAUGGGUUCUGAAGAAGCCAGAGCGGCACAAUGCGUGCUUGCAUGAGGCACUUUCAGCCUUUUUAAAUCUGACUCUCAGGGAUGGGAUGCCUGCCAAGUAGGGUGUAAUCUCUGUUGUGUUUUUAAAACAACAACAACAAAAUAAAACAAAAAAAAAAAACCUAGUAUUCACUGGAUGCUGAAGAGUGCUCUUGCGGUCGCACUAGUGUGGAAUUCUCGGGUGUCAAGG
# B6: ENSMUSG00000035279.61|Ssc5d|92:97;148:152;163:167 (ssRNA)
# RNA: GGGAGUUCUACAGUCCGACGAUCGCUUCGAUAUCCGCAUGCUAUAAAGAGGCUAGCAGAGGUGGCCUGGCCCCCCAGCACUCCUGUGCCCAUGACCACCACCACAGAGGAGGAGGAGAGGCCUCUGAGGGGAGAACACACACCCACUCUGAAAUUCACGGUGCUUAAGAUACUCUUAAACAAAAGCCAACCAUACUACAAUCGAACACACGGUGUUGUUACUGGGGAGCAGGGGCUCUGGAGGGACAGAAUUACAAUGCUGAUCCUAACUUGUCAAUGCCAUCUGUGAUGGCGUUGGAGAUCACUCUUGCGGUCGCACUAGUGUGGAAUUCUCGGGUGUCAAGG
# B7: ENSMUSG00000031028.6|Tub (ssRNA)
# RNA: GGGAGUUCUACAGUCCGACGAUCGCUUCGAUAUCCGCAUGCUAUAGCAGAAGAUGUGUUCACCAUGGAUUACAACUACCCACUGUGUGCACUGCAGGCCUUUGCCAUUGCUCUGUCCAGCUUUGACAGCAAGCUGGCCUGCGAGUAGAGGCCCCCCACUGCCUUUAGGUGGCCCAGUCCGGAGUGGAGCUUGCCUGCCUGCCAAGACAGCCCUGCCUACCCUCUGUUCAUAGGCCCUCUAUGGGCUUUCUGGCCUUACCAACCAGAGACUGGCUGCUCUGCCUCUGCUGCUGAAGCAGGGGGGCUCUUGCGGUCGCACUAGUGUGGAAUUCUCGGGUGUCAAGG
# B8: ENSMUSG00000058297.454|Spock2 (ssRNA)
# RNA: GGGAGUUCUACAGUCCGACGAUCGCUUCGAUAUCCGCAUGCUAUCAGGAGCAAGGUCACACAGGUCAGAUUAUUGUCGGUCCUGCGGGCCUCAUCCUUGAAUAAGCUGCCUGCCCAGUUCCUCCAUCCGUGUUCCUGCCUGCUCCCGUUCCCUUGUUGCGGGCAGGAGAGGUAGGGCUGUGUUGGAAAGAGUUCAACCAAAUUACGGCAGCACCACAUCUUGCCGAGCCCUGGAGCUGCCCUACUAAGAGCCUCCUUAGCCCUGGGUGCUGGGAAGGAUGGUGUACGUUGGGGAAGUUUGAGGCUCUUGCGGUCGCACUAGUGUGGAAUUCUCGGGUGUCAAGG
# Molecular target: TDP-43 (Homo sapiens, UniProt Q13148 1-414)
# Assay: RNA Bind-n-Seq with designed 260-mer pool; 25 mM Tris-HCl, 150 mM KCl, 3 mM MgCl2, BSA (printed 500 mg/mL), 20 units/mL SUPERase IN; pH not stated; 500 nM RNA pool, 1 h, 4 C; TDP-43 5, 50, 500 nM; high values mean tight binding
# Conditions: protein: recombinant; tags: SBP (GST cleaved off with PreScission; pGEX-GST-SBP)
# Outline: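 Recombinant SBP-tagged TDP-43 at 5, 50 or 500 nM was captured on streptavidin beads, then incubated 1 h at 4 °C with 500 nM of an in vitro-transcribed 260-nt 3′ UTR oligo pool in 25 mM Tris-HCl, 150 mM KCl, 3 mM MgCl2, BSA and SUPERase IN. Bound RNA was washed, eluted with biotin, reverse transcribed, PCR-amplified and sequenced. Binding is R, each oligo's mapped-read-normalized abundance in the bound sample divided by its abundance in input. Duplicates used two independent protein batches.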
# Sequence of TDP-43 (Q13148 whole entry): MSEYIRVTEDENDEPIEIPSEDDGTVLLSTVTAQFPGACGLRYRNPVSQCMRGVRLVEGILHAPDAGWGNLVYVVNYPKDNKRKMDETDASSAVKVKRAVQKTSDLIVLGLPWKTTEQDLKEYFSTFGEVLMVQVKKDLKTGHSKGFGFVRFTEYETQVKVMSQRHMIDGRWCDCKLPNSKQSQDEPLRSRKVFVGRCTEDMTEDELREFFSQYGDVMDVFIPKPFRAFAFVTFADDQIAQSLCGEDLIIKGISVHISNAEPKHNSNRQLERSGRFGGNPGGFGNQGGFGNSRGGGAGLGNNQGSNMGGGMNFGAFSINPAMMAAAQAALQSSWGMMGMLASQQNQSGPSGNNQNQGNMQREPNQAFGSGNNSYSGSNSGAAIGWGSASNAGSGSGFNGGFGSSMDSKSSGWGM
row,Binder,binding signal
1,B1,1.3 R (bound/input frequency ratio)
2,B2,2.59 R (bound/input frequency ratio)
3,B3,1.16 R (bound/input frequency ratio)
4,B4,1.97 R (bound/input frequency ratio)
5,B5,1.66 R (bound/input frequency ratio)
6,B6,0.434 R (bound/input frequency ratio)
7,B7,0.331 R (bound/input frequency ratio)
8,B8,0.419 R (bound/input frequency ratio)
